The full ranking holds about 33,000 sequences; the median of “e-score” is about -0.038, and the highest 2% start at about 0.33. What follows is part of a selection rich in the highest values, with near analogues and random picks from the rest.
Target: T1, GST-Rok-C97-191 (Bacillus subtilis subsp. subtilis str. …, UniProt O34857 97-191)
T1 sequence: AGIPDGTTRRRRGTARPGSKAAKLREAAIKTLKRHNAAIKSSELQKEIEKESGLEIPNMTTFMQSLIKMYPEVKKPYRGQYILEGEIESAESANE
Assay: protein binding microarray; Rok is a gene silencer of Bacillus subtilis; high values mean tight binding
Settings: protein: recombinant; tags: GST (pTH5325, pDEST15-Magic modified); dsDNA, one strand shown
Outline: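 Each has a 25-mer constant primer and a 35-mer variable part from a de Bruijn sequence of order 10, covering every non-palindromic 8-mer at least 32 times (palindromic 16). Preference for each 8-mer is given as a rank-based, unitless enrichment score (E-score). Its range runs from 0.5 (most favored) to −0.5 (most disfavored).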

Sequence	binding signal [E-score]
CCACTATA	0.219
ATTTTATA	0.385
ATATAAAG	0.135
ATTGTATA	0.317
GTCTGACA	-0.163
AGTAACTC	0.0388
AAGCTGCC	-0.171
GCAAATAA	0.158
AACACCCA	-0.114
ATATAAAT	0.419
AGCAGTCC	-0.0761
CAGTAATC	-0.0737
TCGGGCCA	-0.12
GTATAATA	0.413
GAGTGTAA	0.0764
AACATACA	0.343
CAATTTAG	0.232
GATAGAAA	0.333
GTACCTAA	0.155
ACGCGGAA	-0.0676
CGTGTAGC	-0.0895
ATTTTATC	0.328
ATGATATA	0.386
GTACCTAC	0.349
CGAGTAAA	0.128

Sequence	binding signal [E-score]
CATAGCTA	0.304
GGTAGTAA	0.396
CACTGACG	0.009
ACTAAACC	-0.0801
ACTGGCAT	0.00831
TAGAACTA	0.368
GTAATTAA	0.213
GGTACAAA	0.216
CATTTATA	0.354
AGGGACCA	-0.0833
GTAGATAC	0.381
ACGGGACT	0.158
AAGCTGAT	-0.0275
AGTACTTA	0.355
ATGCTGAC	-0.0948
CTACCACA	0.343
GTAGCTAA	0.346
GACCCAAC	-0.142
CAGGCGAC	-0.00727
ATAAATAA	0.269
AAGTAAAC	0.116
ATTGGGGA	-0.0754
AATGTAAC	0.166
ATTTAGTG	0.0465
AAGGATGA	-0.0751

Sequence	binding signal [E-score]
CGCCAGCG	-0.123
CTAAGACC	-0.137
ACTATCTA	0.364
AAAACTAG	0.364
ATATAGCG	0.349
GGTATCTA	0.23
GAAGCGTC	-0.188
AATATACG	0.225
AAGTAGCA	0.259
CTGGCCCC	-0.197
ACTTTCGC	0.0461
CTATAGAA	0.283
AGCTAGAA	0.322
AGAAATAT	0.346
ATAACTAA	0.249
ATATATCA	0.396
AATTGCGG	0.0377
GGGAAATA	0.229
ACCAACTA	0.161
AGTGATGA	0.024
CAATACTA	0.217
TATAGTAA	0.346
AGGTTAGG	-0.139
ACATCCGA	-0.00901
CGTAACAG	0.131

Sequence	binding signal [E-score]
CTTTAGGC	-0.0933
AACTATAT	0.415
AGAGCGAA	-0.138
AAAAAATA	0.323
ATGTACAA	0.317
AGCGTGGA	0.126
CAATCTAA	0.232
ACAACCAA	0.0769
AGTCGATC	-0.00304
GCTATCGA	0.102
CGCTAATA	0.286
ATTAGTAA	0.303
GAAAGAAC	0.0785
ACAGGCGT	-0.077
ATTGGTAG	0.38
CAAGCTGC	-0.171
ATATCGTA	0.263
GATATACC	0.153
AATATTCG	0.307
CGTGCACC	-0.199
ACAGAGAG	-0.125
TTAATTAA	0.346
AATGTAAG	0.112
GCCGAATA	0.0948
ATAGAATA	0.354

Sequence	binding signal [E-score]
CGTAACTC	0.0679
TAGAAATA	0.416
ACCGGTAA	0.192
AACGGGCT	-0.138
ACTAGCAT	0.142
ACTGCACC	0.128
GCCATTTA	-0.19
CTACTACA	0.366
CGATCAAG	-0.0651
GAGAACTA	0.242
AGCGTACC	-0.188
TCTGTCAA	-0.116
ATGGAAAG	-0.0465
GAGTATTA	0.187
CATTTATC	0.218
GAACTAGA	0.335
AGTAGAAT	0.422
GCTGCTAC	0.0824
CGGTCGTA	0.261
ACTATTCT	0.217
AGAAATTA	0.344
ATTTACTA	0.439
CTCTACTA	0.2
AATAATAT	0.321
CTCCATAA	-0.175

Sequence	binding signal [E-score]
CATTTACG	0.0408
TCTACCCA	0.234
TAAAACAA	0.0349
AGTAATTC	0.273
GCGATGAA	-0.0177
GATTCTAA	0.086
CATACATG	0.171
TATAATAA	0.374
CGGTAGAC	-0.0972
CCACATAC	0.16
AAATATTC	0.219
AATCTAGG	0.171
CGCTAGTC	-0.137
CTTCATTA	0.0438
ATATATTC	0.374
GGACTATA	0.0884
ATTACTCG	0.198
CGAATATA	0.245
AGGTAGAC	0.093
CTTACTAC	0.171
ACTACTTA	0.415
CCTACTAA	0.101
ATCTAAAC	0.0603
GTTAACGA	0.0428
GTTGAAAA	-0.013

Sequence	binding signal [E-score]
TACTAAAA	0.421
TATTCCCA	0.217
AACTAACT	0.352
TCCTGCGA	-0.149
TACATCTA	0.369
ATCGTTTG	-0.0549
AAGTGGTA	0.385
AAATATTG	0.286
GCGTAAAA	0.139
GGTAGATA	0.432
GCACTTGA	-0.0251
CTAATATC	0.141
GATGCAGC	-0.0978
GAATAATC	-0.0939
CCTTCAAC	-0.0251
AATATAGA	0.309
CAATATAA	0.295
ACTACCCG	0.0272
CCGATATC	0.0718
CCATATAG	0.129
CTATACTC	0.173
CGACAACC	-0.054
TGAAGTAA	0.132

Source: PMC6212790, “How bacterial xenogeneic silencer rok distinguishes foreign from self DNA in its resident genome”
